Several values for one entry are separate records, joined by “and”; a condition that tells them apart may be missing. Equal entries are not always repeated. Inconclusive results are not listed. Activity calls are given as the source filed them. The call rests on the fitted dose curve; in most records, active means well fitted activation curve with a large enough effect; inconclusive means small, poorly fitted or top-dose-only effect; inactive means no such curve, though single readings can be large or run the other way.

Pyruvate kinase PKM (Homo sapiens), sequence (P14618 whole entry, looked up, canonical isoform): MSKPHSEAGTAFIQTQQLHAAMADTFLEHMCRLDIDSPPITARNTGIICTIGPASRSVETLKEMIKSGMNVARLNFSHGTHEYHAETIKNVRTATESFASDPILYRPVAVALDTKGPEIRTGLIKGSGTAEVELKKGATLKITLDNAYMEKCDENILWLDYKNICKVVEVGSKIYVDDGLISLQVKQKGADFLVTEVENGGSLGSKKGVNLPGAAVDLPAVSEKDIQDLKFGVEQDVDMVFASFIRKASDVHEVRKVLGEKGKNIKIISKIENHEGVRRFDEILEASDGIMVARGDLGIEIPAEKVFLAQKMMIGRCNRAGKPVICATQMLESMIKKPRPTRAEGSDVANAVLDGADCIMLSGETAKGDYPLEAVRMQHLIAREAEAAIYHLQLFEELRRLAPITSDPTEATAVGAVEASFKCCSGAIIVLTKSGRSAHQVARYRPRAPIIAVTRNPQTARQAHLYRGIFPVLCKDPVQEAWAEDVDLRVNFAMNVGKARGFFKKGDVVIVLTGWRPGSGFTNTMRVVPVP

This assay concerns the target Pyruvate kinase PKM (Homo sapiens) (UniProt P14618). Put plainly: Confirmation Concentration-Response Assay for Activators of Human Muscle isoform 2 Pyruvate Kinase. The following applies: purified hPK-M2, Kinase-Glo ATP luminescence, 1 h; series mostly up to 57.5 µM. The text has this: NIH Chemical Genomics Center [NCGC] Matthew G. Vander Heiden, M.D., Ph.D. [Harvard Medical School, 77 Avenue Louis Pasteur, Boston, MA 02115] MLPCN Grant: 1 R03 MH085679-01 NCGC Assay Overview: Human pyruvate kinase muscle 2 (hPK-M2) enzyme was supplied as a highly purified (>95% pure) preparation from Harvard Medical School and assayed for its ability to generate ATP from ADP using phosphoenolpyruvate (PEP) as a substrate. ATP generation was detected in a coupled reaction by luciferase-mediated luminescence, an ATP-dependent process. Pyruvate kinase substrates, PEP and ADP, were present in the assay at Km and approximately 10-fold below Km respectively. The enzyme was assayed at an intermediate level of activity to screen for both inhibitors and activators.
NCGC Assay Protocol Summary: Three uL of substrate mix (at r.t.) in assay buffer (50 mM Imidazole pH7.2, 50 mM KCl, 7 mM MgCl2, 0.01% Tween 20, 0.05% BSA) was dispensed into white solid bottom 1,536 well microtiter plates so that the final concentrations of substrates in the assay were 0.1 mM ADP and 0.5 mM PEP. 23 nL of compound were delivered by a pin tool and 1 uL of enzyme mix (final concentration of 0.1 nM) in assay buffer (4 degree Celsius) was added. Plates were incubated at room temperature for 1 hour. Two uL of detection mix (Kinase-Glo, Promega; at 4 degree Celsius protected from light) was added and luminescence read by a ViewLux (Perkin Elmer) at 1 second exposure/plate. Data were normalized to the uninhibited (column 3) and AC100 inhibition (no enzyme in column 2). To monitor activation, the first column contained a titration of the activator, NCGC00031955-03 (16-point 1:2 dilutions in duplicate starting at 57 uM) and the first 16 rows of column 4 contained 57 uM of NCGC00031955-03.
In the case of `O=S(=O)(c1ccc2c(c1)OCCO2)N1CCCN(S(=O)(=O)c2c(F)cccc2F)CC1`, the Potency is 566 nM (active).
The same measure for `O=S(=O)(NCCCCCCNS(=O)(=O)c1c(F)cccc1F)c1ccc2c(c1)OCCO2`: 4010 nM (active); for `Cc1sc2ncnc(OCC(=O)N3CCN(S(=O)(=O)c4ccc(Cl)cc4)CC3)c2c1C`: “inactive”; for `CN1CCOc2ccc(S(=O)(=O)N3CCN(S(=O)(=O)c4c(F)cccc4F)CC3)cc21`: 2010 nM (active).
Take `O=S(=O)(NCC1CN(S(=O)(=O)c2ccc3c(c2)OCCO3)C1)c1c(F)cccc1F`: the Potency is 4010 nM (active).
Regarding `O=S(=O)(c1ccc2ccccc2c1)N1CCN(S(=O)(=O)c2c(F)cccc2F)CC1`, the Potency was 56.6 nM (active).
On to `Cn1c2cc([N+](=O)[O-])sc2c2cnn(Cc3ccccc3F)c(=O)c21`, for which the Potency was 12.7 nM (active).
On to `Cc1cc2c(s1)c1cnn(Cc3ccc(C(F)(F)F)cc3F)c(=O)c1n2C`, for which the Potency is 16000 nM (active).
As to `O=S(=O)(c1ccc2c(c1)OCCO2)N1CCN(S(=O)(=O)c2c(F)cccc2F)CC1`, the Potency was 35.7 nM (active).
Regarding `O=C1C(=C2SCCCS2)CC/C1=C\c1ccc(F)cc1`, the Potency result is “inactive”.
The same measure for `O=S(=O)(c1ccc2c(c1)OCCCO2)N1CCN(S(=O)(=O)c2c(F)cccc2F)CC1`: 80 nM (active); for `COc1cc2c(s1)c1cnn(Cc3ccccc3F)c(=O)c1n2C`: 40.1 nM (active); for `Cn1c2cc(B(O)O)sc2c2cnn(Cc3ccccc3F)c(=O)c21`: 6350 nM (active).
With `Cc1cc2c(s1)c1cnn(Cc3cc(C(F)(F)F)cc(Cl)c3F)c(=O)c1n2C`, the Potency is 20.1 nM (active).
The same measure for `CCn1c2cc(C)sc2c2cnn(Cc3ccccc3F)c(=O)c21`: 4010 nM (active); for `Cc1cc(C)nc(SCCc2ccncc2)n1`: “inactive”.
To `Cc1cccc(NC(=O)c2cnc3ccccn3c2=O)c1` belongs “inactive”; to `COc1ccc(Cn2ncc3c4sc(C)cc4n(C)c3c2=O)cc1`, 20.1 nM (active).
`Cc1cc2c(s1)c1cnn(Cc3ccccc3)c(=O)c1n2C`: the Potency is 45 nM (active).
On to `CC1(C)CCc2cc(S(=O)(=O)N3CCN(S(=O)(=O)c4c(F)cccc4F)CC3)ccc2O1`, for which the Potency was 71.3 nM (active).
As to `CC(C)c1cc2c(s1)c1cnn(Cc3ccccc3F)c(=O)c1n2C`, the Potency was 101 nM (active).
`O=S(=O)(c1ccc(F)cc1)N1CCN(S(=O)(=O)c2ccc3c(c2)OCCO3)CC1`: the Potency is 56.6 nM (active).
On to `Cc1cc2c(s1)c1c(C)nn(Cc3ccccc3F)c(=O)c1n2C`, for which the Potency was 20100 nM (active).
`Cc1cc2c(s1)c1cnn(Cc3ccc(C)c(F)c3F)c(=O)c1n2C`: the Potency is 56.6 nM (active).
The same measure for `COc1cc(F)c(S(=O)(=O)N2CCN(S(=O)(=O)c3ccc4c(c3)OCCO4)CC2)c(F)c1`: 17.9 nM (active).
With `O=S(=O)(c1ccc2c(c1)OCCO2)N1CCN(S(=O)(=O)c2cc(F)c(F)cc2F)CC1`, the Potency was 71.3 nM (active).
The same measure for `O=S(=O)(NC1CCN(S(=O)(=O)c2c(F)cccc2F)C1)c1ccc2c(c1)OCCO2` (stereo not drawn): 11300 nM (active); for `Cn1c2cc(C#N)sc2c2cnn(Cc3ccccc3F)c(=O)c21`: 11.3 µM (active) and 22.5 nM (active); for `CSc1cc2c(s1)c1cnn(Cc3ccccc3F)c(=O)c1n2C`: 14.2 nM (active).
`O=C(/C=C/c1cccc(Cl)c1)c1nc2ccccc2[nH]1`: the Potency entry was “inactive”.
In the case of `O=S(=O)(NCC1CN(S(=O)(=O)c2c(F)cccc2F)C1)c1ccc2c(c1)OCCO2`, the Potency was 2530 nM (active).
To `O=S(=O)(NC1CCN(S(=O)(=O)c2c(F)cccc2F)CC1)c1ccc2c(c1)OCCO2` belongs 3570 nM (active); to `Cc1cc2c(s1)c1cnn(Cc3c(F)cccc3Cl)c(=O)c1n2C`, 40.1 nM (active).

These data come from PubChem BioAssay AID1751 (National Center for Advancing Translational Sciences (NCATS), 2009).
